# Laboratory results reported in the supplement of paper PMC13380429.
# Unmarked numbers belong to inactive results.
# Tested on: Vero E6 infected with SARS-CoV-2
# Assay: inhibition of SARS-CoV-2 cytopathic effect; higher = more antiviral protection, active = above 15
# Settings: 48 h
Structure (SMILES),inhibition of SARS-CoV-2 cytopathic effect (1 nM) [%],inhibition of SARS-CoV-2 cytopathic effect (8.33 nM) [%],inhibition of SARS-CoV-2 cytopathic effect (100 nM) [%],inhibition of SARS-CoV-2 cytopathic effect (833.33 nM) [%],inhibition of SARS-CoV-2 cytopathic effect (10000 nM)
COc1ccc(Cl)cc1[C@]1(F)C(=O)Nc2cc(C(F)(F)F)ccc21 [flindokalner],2.54,0,-1.3,1.03,-0.62%
Cc1c(Cl)cccc1S(=O)(=O)Nc1nc(CC(=O)N2CCN(C)CC2)cs1,1.65,0.23,-1.13,3.23,2.25%
CCN(CC)C(=S)S [ditiocarb-sodium-trihydrate],0.85,-0.21,0.86,-0.23,23.6% (active)
O=C(NCC1CCOCC1)c1cnc(Nc2ccc(Cl)cc2Cl)nc1C(F)(F)F,-0.74,0.36,0.86,1.5,3.56%
CNC(=N)NC(=O)Nc1c(C)cccc1C [lidamidine],0.93,2.74,3.39,3.62,-2.49%
CCOC(=O)N1c2ccc(C(F)(F)F)cc2[C@@H](N(Cc2cc(C(F)(F)F)cc(C(F)(F)F)c2)C(=O)OC)C[C@H]1CC,0.17,0.5,0.49,1.09,1.77%
COC(=O)C1=CO[C@@H](O[C@@H]2O[C@H](CO)[C@@H](O)[C@H](O)[C@H]2O)[C@@H]2C(CO)=CC[C@H]12 [geniposide],-1.56,-1.45,-10.1,-17,-18.6%
CC(=O)OCC(=O)[C@@]1(O)CC[C@H]2[C@@H]3CCC4=CC(=O)CC[C@]4(C)[C@H]3C(=O)C[C@@]21C [cortisone-acetate],-0.91,-1.31,-1.03,0.49,0.27%
CN[C@@H](C)C(=O)N[C@H](C(=O)N1CCC[C@H]1C(=O)Nc1sc(-c2ncco2)nc1-c1ccccc1)C1CCCCC1,-0.55,-0.2,-0.7,0.89,0.18%
CN(C)C/C=C/C(=O)Nc1ccc(C(=O)Nc2cccc(Nc3ncc(Cl)c(-c4c[nH]c5ccccc45)n3)c2)cc1,-0.79,-1.41,-1.48,-2.92,-8.5%
CNCCCN1c2ccccc2CCc2ccccc21 [desipramine],-0.7,-0.11,-1.22,-1.13,-2.62%
CN1CCN(C(=O)c2nc3ccc(Cl)cc3[nH]2)CC1,-2,1.3,0.78,1.23,1.76%
N[C@@H](Cc1c[nH]c2ccccc12)C(=O)O [tryptophan],-6.32,-7.31,-3.29,-4.07,-10.4%
COc1cc2c(Oc3ccc4[nH]c(C)cc4c3F)ccnc2cc1OCC1(N)CC1 [anlotinib],1.84,-1.41,1.56,1.39,-7.82%
C[C@@](Cc1ccc(O)c(O)c1)(NN)C(=O)O [carbidopa],-5,-1.47,-3.59,-2.28,-0.52%
Cc1cc(-c2cc(OC(=O)c3ccccc3)ccc2Cl)cc2nnc(Nc3ccc(OCCN4CCCC4)cc3)nc12,-2.62,2.55,2.44,1.14,2.17%
